# From PubChem
# Rows were chosen to be rich in hits. Some 14% of all compounds tested hit in one or more screens of this group.
# USP17 block: human USP17-like deubiquitinase inhibition | A8MUK1 | purified USP17, Ub-rhodamine cleavage fluorescence, 3 h | inhibition, % at 50 µM | 47,000 tested, 6.5% active | AID 1645855
# USP8 inh: human USP8 deubiquitinase inhibition; 47,000 tested, 4.2% active; P40818; purified USP8, Ub-rhodamine cleavage fluorescence, 30 min; inhibition, % at 20 µM
# USP10 inh: blocks human USP10 ubiquitin-rhodamine cleavage; purified USP10, Ub-rhodamine fluorescence, 60 min; 47,000 tested, 1.1% active; Q14694; inhibition, % at 20 µM
# USP30 inh: blocks human USP30 ubiquitin-rhodamine cleavage; Q70CQ3; purified USP30, Ub-rhodamine cleavage fluorescence; inhibition, % at 25 µM; 47,000 tested, 5.3% active
# Target sequence (Q70CQ3 whole entry, looked up): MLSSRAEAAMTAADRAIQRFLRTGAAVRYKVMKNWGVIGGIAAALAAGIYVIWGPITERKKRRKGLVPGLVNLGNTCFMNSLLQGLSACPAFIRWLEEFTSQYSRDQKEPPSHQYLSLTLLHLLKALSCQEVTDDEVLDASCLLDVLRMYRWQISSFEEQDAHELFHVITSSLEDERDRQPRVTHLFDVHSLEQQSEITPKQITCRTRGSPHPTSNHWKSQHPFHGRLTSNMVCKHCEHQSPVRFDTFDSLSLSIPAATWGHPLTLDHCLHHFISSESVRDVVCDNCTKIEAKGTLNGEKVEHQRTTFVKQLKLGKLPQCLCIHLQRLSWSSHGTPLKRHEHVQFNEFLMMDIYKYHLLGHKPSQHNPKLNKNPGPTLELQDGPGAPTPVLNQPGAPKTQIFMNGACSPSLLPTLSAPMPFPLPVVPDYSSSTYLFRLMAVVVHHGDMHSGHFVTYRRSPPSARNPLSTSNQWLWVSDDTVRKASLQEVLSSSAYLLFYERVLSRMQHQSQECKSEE
# USP28 block: blocks human USP28 ubiquitin-rhodamine cleavage. Q96RU2. inhibition, % at 25 µM. AID 1645857. purified USP28, Ub-rhodamine cleavage fluorescence, 30 min. 47,000 tested, 3% active
# * hit, by the source's call; i = inactive; . = no result given. No stated cut-off is given here; in the data, active means inhibition above about 30%; inactive means the rest.
SMILES,USP17 block,USP8 inh,USP10 inh,USP30 inh,USP28 block
Cc1ccc(CCNC(=O)c2nn(C34CC5CC(CC(C5)C3)C4)cc2[N+](=O)[O-])cc1,9,-19,17,47*,23
COc1cnc(CSc2ccccc2)cc1OCC(=O)Nc1ccc(F)cc1F,34*,-3,12,36*,11
Cc1ccc(CNC(=O)CCc2nnc3c(=O)n(-c4ccc(C)c(C)c4)ccn23)cc1,32*,41*,1,40*,33*
CCc1ccc(C(=O)N2CC(C(=O)N3CCOCC3)Oc3ccccc32)cc1 (centres undefined),6,-13,-5,-27,-2
Cc1ccc(C)c(NC(=O)COc2coc(CN3CCc4ccccc4C3)cc2=O)c1,-15,1,-3,-21,-10
Cc1ccc(Nc2nc(NCCc3ccccc3)nc3c2cnn3C)cc1,74*,-6,-1,16,-9
O=C(COc1ccc2c(c1)OCO2)Nc1ccc2c(c1)CCC2,16,31*,7,6,30
CC(C)N1CCN(C(=O)CN2C(=O)C3CCCN3C(=O)c3cc(F)ccc32)CC1 (centres undefined),0,9,-3,0,-3
Cc1cnc(C(=O)N2CC[C@@H]3[C@H]2CCCC(=O)N3Cc2ccc(F)cc2)cn1,-1,0,-1,0,-1
Cc1nc2sc3c(NCC(C)C)ncnc3c2c2c1COC(C)(C)C2,43*,-5,-5,18,13
COc1ccc(CNC(=O)CN2C(=O)C3CCCC3=Nc3ccccc32)cc1 (centres undefined),22,83*,20,33*,14
COc1ccc(CC(=O)N2CC(=O)Nc3ccc(Br)cc3C2c2ccccc2)cc1 (centres undefined),20,19,8,38*,23
CCNC(=O)N1CCC2(C1)c1ccccc1S(=O)(=O)N2Cc1ccc(OC)cc1 (centres undefined),-2,4,0,-8,-16
CCc1ccc(NS(=O)(=O)c2cc(-c3[nH]ncc3C(=O)N3CCCCC3)oc2C)cc1,22,10,0,41*,1
Cc1ccc(CNC(=O)CCc2nc3c(C)nn(-c4ccccc4)c3n(C)c2=O)cc1,-2,-15,-3,-2,-1
COc1ccc(-c2ocnc2C(=O)Nc2ccc(C)c(F)c2)cc1,-2,-2,2,.,.
COc1cccc(CNC(=O)C2COc3ccc(OC)cc3C2)c1 (centres undefined),-2,0,-2,-27,0
CC1CCCN(C(=O)COc2ccc(NC(=O)C3CC3)cn2)C1 (centres undefined),-19,-13,-5,-55,-19
Cc1ccc(C(=O)/C=C/c2ccc3c(c2)OCCO3)c(OCc2ccccc2)c1,.,-74,5,-179,-64
O=C(N[C@@H]1C[C@@H](Oc2ccccc2)[C@H](O)[C@H]1O)c1cn[nH]c1,12,20,0,22,12
COc1ccc(-c2nc(-c3nnn(Cc4cccc(F)c4)c3C)no2)c(OC)c1,-5,3,11,32*,42*
CC(=O)N1Cc2cc(C)ccc2OC2(CCN(CC(=O)Nc3ccccc3F)CC2)C1,-1,-8,-2,5,-1
Cc1cc2nc(N3CCCCC3C)c3ccccc3n2n1 (centres undefined),-29,-95,0,-8,-5
COc1ccc(NC(=O)c2ccc3ccnc(N4CCN(c5ccc(OC)cc5)CC4)c3c2)cc1,47*,15,24,-16,-8
Cc1ccc(NC(=O)Cn2c(N3CCOCC3)nc3cc(C)n(C)c3c2=O)cc1,14,5,-4,49*,-11
SMILES,USP17 block,USP8 inh,USP10 inh,USP30 inh,USP28 block
Cc1ccc2nc(CNc3cc(F)ccc3C)cc(=O)n2c1,-12,-4,-8,-56,-5
Cc1nc2c(nnn2C[C@H]2CCCN2C(=O)c2ccc(F)cc2)c(=O)[nH]1,0,-1,0,-5,-14
Cc1ncncc1C(=O)N1CCCC(C)(c2ncc(Cc3cccc(F)c3)o2)C1 (centres undefined),8,0,2,17,3
Cc1ccccc1C(=O)Nc1ccc(-n2cnnn2)cc1,5,4,3,25,12
CC(C)=CCC[C@](C)(O)[C@H]1CC[C@]2(C)[C@@H]1CC[C@@H]1[C@@]3(C)CCC(=O)C(C)(C)[C@@H]3CC[C@]12C,15,19,20,23,9
O=C(Nc1ccc(S(=O)(=O)N2CCOCC2)cc1)c1oc(=O)c2ccccc2c1-c1ccccc1,37*,13,5,34*,0
Cn1c(CCN2CCN(c3ccccn3)CC2)nc2cc(NC(=O)c3ccccc3)ccc21,-4,7,0,10,-1
CCn1c(=O)[nH]c2c(C(=O)N3CC=C(c4ccccc4)CC3)snc2c1=O,-2,-11,0,0,-9
